Data taken from ChEMBL document CHEMBL1201862, “PubChem BioAssay data set” (2004).
Among all 400,000 compounds or so, about 2,100 (0.53%) were called active. Not shown: some 14% with an inconclusive outcome. How the calls were made is not given here. For the sample, actives were picked, then their nearest neighbours and some compounds at random.

Biological target: Ataxin-2 (Homo sapiens) (UniProt Q99700)
Test: qHTS for Inhibitors of ATXN expression.
Assay type: functional

Sequence of Ataxin-2 (Homo sapiens) (Q99700 whole entry): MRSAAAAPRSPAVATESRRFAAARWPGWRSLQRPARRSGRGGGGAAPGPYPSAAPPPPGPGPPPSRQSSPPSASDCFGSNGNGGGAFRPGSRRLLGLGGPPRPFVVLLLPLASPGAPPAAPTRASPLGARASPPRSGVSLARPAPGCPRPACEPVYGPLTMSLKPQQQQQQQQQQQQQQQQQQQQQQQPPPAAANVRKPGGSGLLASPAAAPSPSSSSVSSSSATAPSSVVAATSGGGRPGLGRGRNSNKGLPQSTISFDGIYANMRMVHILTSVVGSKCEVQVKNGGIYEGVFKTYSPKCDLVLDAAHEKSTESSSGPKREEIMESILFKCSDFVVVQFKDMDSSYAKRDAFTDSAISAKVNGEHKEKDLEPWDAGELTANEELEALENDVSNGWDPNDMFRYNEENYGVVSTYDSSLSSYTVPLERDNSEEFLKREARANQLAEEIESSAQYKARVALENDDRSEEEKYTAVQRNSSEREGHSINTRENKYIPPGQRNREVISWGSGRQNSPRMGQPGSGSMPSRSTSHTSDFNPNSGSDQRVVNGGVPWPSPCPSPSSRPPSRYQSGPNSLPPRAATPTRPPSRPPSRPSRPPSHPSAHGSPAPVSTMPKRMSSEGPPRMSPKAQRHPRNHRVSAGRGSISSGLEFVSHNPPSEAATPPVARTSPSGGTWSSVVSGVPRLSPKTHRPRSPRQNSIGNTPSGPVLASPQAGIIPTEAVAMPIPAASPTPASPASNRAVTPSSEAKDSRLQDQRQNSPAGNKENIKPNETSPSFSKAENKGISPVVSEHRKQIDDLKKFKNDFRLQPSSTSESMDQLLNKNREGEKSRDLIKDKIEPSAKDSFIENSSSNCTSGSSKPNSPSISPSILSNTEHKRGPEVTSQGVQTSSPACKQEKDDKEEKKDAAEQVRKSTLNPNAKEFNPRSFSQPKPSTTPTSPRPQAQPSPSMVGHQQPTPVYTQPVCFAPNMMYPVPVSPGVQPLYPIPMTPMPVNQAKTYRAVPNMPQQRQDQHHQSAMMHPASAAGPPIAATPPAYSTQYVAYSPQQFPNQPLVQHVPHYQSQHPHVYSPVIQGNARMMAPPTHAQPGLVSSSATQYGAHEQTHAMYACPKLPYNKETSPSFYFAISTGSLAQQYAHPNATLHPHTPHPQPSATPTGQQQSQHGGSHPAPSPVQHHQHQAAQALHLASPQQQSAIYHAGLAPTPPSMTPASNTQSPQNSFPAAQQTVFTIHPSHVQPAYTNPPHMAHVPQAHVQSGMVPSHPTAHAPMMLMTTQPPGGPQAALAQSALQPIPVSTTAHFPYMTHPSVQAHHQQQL

`c1ccn2c(c1)nc1c2nc2ccccn21` was tested. Which Potency did it give?
The Potency was “inactive”.

`COc1ccc(/C=N/NC(=O)c2[nH]c3ccc(Cl)cc3c2-c2ccccc2)c(C(=O)O)c1OC` was tested. Which Potency did it give?
Its Potency is “inactive”.

With `Cc1ccc(NC(=O)CSCC(=O)OCc2cc(=O)oc3cc(O)ccc23)c(C)c1` as the molecule, how does the Potency read?
The Potency was “inactive”.

For `COc1ccccc1-c1nnc(-c2ccc(C)cc2)o1`, which Potency is on record?
Its Potency is “inactive”.

Which Potency does the source give for `COc1cc(/C=C/c2sc3ccccc3[n+]2CCCS(=O)(=O)[O-])ccc1O` here?
Its Potency is 18.9 µM (active).

For `CCCCn1c(SCCN2CCCCC2)nc2c1c(=O)n(C)c(=O)n2C`, which Potency is on record?
Its Potency is “inactive”.

`Cc1nc(-c2ccc(S(=O)(=O)Nc3cccc(S(N)(=O)=O)c3)s2)cs1` was tested. Which Potency did it give?
Its Potency is “inactive”.

With `Cc1nc2nc(-c3cccs3)cn2nc1C` as the molecule, how does the Potency read?
The Potency was “inactive”.

With `Cc1ccc(NNC2=C3N=NN=C3C=CC2=O)cc1` as the molecule, how does the Potency read?
The Potency was 44.7 µM (active).

With `COc1ccccc1[C@@H]1C(c2cccc(Cl)c2)=NN(c2ccccc2)[C@H]1C(=O)N1CCOC1=O` as the molecule, how does the Potency read?
The Potency was “inactive”.

How did the Potency turn out when `COC(=O)[C@@H]1C[C@]2(OC(=O)c3ccccc3)C=CC(=O)C[C@@H]2N1C(=O)OCc1ccccc1` was run?
Its Potency is 25.1 µM (active).

`COc1cc(C2CC(c3c(C)cc(C)nc3O)=NN2c2ccccc2F)cc(OC)c1OC` (centres undefined) was tested. Which Potency did it give?
The Potency was “inactive”.

How did the Potency turn out when `CCN(CC)c1ccc(/C=N/NC(=S)NCc2ccc(OC)cc2)cc1` was run?
Its Potency is “inactive”.

For `CCCn1c(O)nnc1SCC(=O)N1N=C2/C(=C/c3ccc(OC)cc3)CCCC2C1c1ccc(OC)cc1` (centres undefined), which Potency is on record?
The Potency was 25.1 µM (active).

Which Potency does the source give for `CCc1cc2cc(C)ccc2nc1SCC(=O)NC1CCCC1` here?
Its Potency is “inactive”.

For `Cc1ccc(C2=CC(c3ccc(C)cc3)n3ncnc3N2)cc1` (centres undefined), which Potency is on record?
The Potency was “inactive”.

For `COc1ccc2cc(-c3nc4ccc(C(=O)O)cc4[nH]3)c(=O)oc2c1`, which Potency is on record?
The Potency was “inactive”.

How did the Potency turn out when `Cc1c(NS(=O)(=O)c2ccc(NCCN3CCOCC3)c([N+](=O)[O-])c2)c(=O)n(-c2ccccc2)n1C` was run?
The Potency was “inactive”.

For `O=c1c(-c2nc3ccccc3s2)cccn1Cc1ccc(Cl)c(Cl)c1`, which Potency is on record?
The Potency was “inactive”.

Which Potency does the source give for `CN1C(=O)c2cccc3c(S(=O)(=O)N(C)C)ccc1c23` here?
Its Potency is “inactive”.

For `Nc1c(C(=O)Nc2ccccc2F)sc2nc(Cc3ccccc3)cc(C(F)(F)F)c12`, which Potency is on record?
The Potency was “inactive”.

Which Potency does the source give for `CCN(CC)c1ccc(S(=O)(=O)N(CC)CC)cc1NC(=O)c1cccnc1` here?
The Potency was “inactive”.

Which Potency does the source give for `CCN(C(=O)COC(=O)CCS(=O)(=O)c1ccccc1)c1c(N)n(Cc2ccccc2)c(=O)[nH]c1=O` here?
Its Potency is “inactive”.

With `O=[N+]([O-])c1ccc(Cc2ccccn2)c([N+](=O)[O-])c1` as the molecule, how does the Potency read?
The Potency was “inactive”.

For `Clc1ccc(OCCCNCc2ccccc2)c(Br)c1`, which Potency is on record?
The Potency was 39.8 µM (active).

For `CCOC(=O)N/N=C/c1cn(CCCOc2ccc(C)cc2)c2ccccc12`, which Potency is on record?
The Potency was “inactive”.

Which Potency does the source give for `CCN1CCN(S(=O)(=O)c2ccc3c4c(cccc24)C(=O)N3CC)CC1` here?
Its Potency is “inactive”.

`Oc1c(Cl)cc(Cl)cc1C1=NNC(c2ccc(Cl)cc2)C1` (centres undefined) was tested. Which Potency did it give?
Its Potency is “inactive”.

For `COc1ccc(N2CCN(C(=O)[C@H](C)NC(=O)c3ccccc3Cl)CC2)cc1`, which Potency is on record?
Its Potency is “inactive”.

With `CCOc1ccc(-c2oc3ccc(C)cc3c(=O)c2O)cc1` as the molecule, how does the Potency read?
The Potency was “inactive”.

Which Potency does the source give for `OC(CN1CCOCC1)(c1ccccc1)c1ccccn1` (centres undefined) here?
Its Potency is “inactive”.

`CCOc1ccc(CNc2nc3ccccc3n2C)cc1` was tested. Which Potency did it give?
Its Potency is “inactive”.

Which Potency does the source give for `CCOC(=O)[C@]12CCC=C1N(Cc1cccc3ccccc13)C(=O)[C@H](CC(=O)NCc1ccc(OC)c(OC)c1)C2` here?
The Potency was 39.8 µM (active).

Which Potency does the source give for `Cc1cccc(OCc2n(C)c3ccccc3[n+]2CC(=O)OC2CC(C)CCC2C(C)C)c1` (centres undefined) here?
The Potency was 35.5 µM (active).

For `CC(C)(C)C(CN1CCCC1)OC(=O)c1ccccc1` (centres undefined), which Potency is on record?
Its Potency is “inactive”.

Which Potency does the source give for `O=C(CCl)Nc1ccc(Oc2cnc3ccccc3n2)cc1` here?
The Potency was 20 µM (active).

With `CCN(C(=O)COC(=O)CCC(=O)c1ccc(Cl)cc1)c1c(N)n(Cc2ccccc2)c(=O)[nH]c1=O` as the molecule, how does the Potency read?
The Potency was “inactive”.

With `CCN(c1ccccc1)S(=O)(=O)c1ccc(NC(=O)c2nc(S(C)(=O)=O)ncc2Cl)cc1` as the molecule, how does the Potency read?
Its Potency is 17.8 µM (active).

With `COc1ccc2nc(-c3ccccc3)cc(C(=O)N3CCC3)c2c1` as the molecule, how does the Potency read?
Its Potency is “inactive”.

With `CCOC(=O)C1=C(C)N=c2s/c(=C/c3ccc(OCC(=O)O)cc3)c(=O)n2C1c1ccc(OC)cc1OC` (centres undefined) as the molecule, how does the Potency read?
The Potency was “inactive”.

Which Potency does the source give for `Cc1ccc(COc2ccsc2C(=O)NN)cc1` here?
Its Potency is “inactive”.

Which Potency does the source give for `CCOCCCn1/c(=N/C(=O)c2cccnc2)c(C(=O)OCC)cc2c(=O)n3ccccc3nc21` here?
The Potency was “inactive”.

Which Potency does the source give for `O=C(c1cnc(Cl)c(Cl)c1)N1CCN(S(=O)(=O)c2ccc3ccccc3c2)CC1` here?
Its Potency is 31.6 µM (active).

Which Potency does the source give for `Cc1ccc(NC(=O)CNc2ccccc2CN(C)C2CCCCC2)cc1` here?
Its Potency is “inactive”.

`CCCCCCCNC(=O)C1(CC2CC(c3ccc(Cl)cc3)=NO2)CCNCC1` (centres undefined) was tested. Which Potency did it give?
The Potency was 25.1 µM (active).

Which Potency does the source give for `CCCCCCCN(c1ccccc1)[C@@H]1C[C@H]2CCCC(=O)N3CC[C@@H](C1)[C@@H]23` here?
Its Potency is 35.5 µM (active).

How did the Potency turn out when `C/C(=N\NC(=O)Cc1csc(N2CCOCC2)n1)c1ccc(Cl)c(Cl)c1` was run?
Its Potency is “inactive”.

How did the Potency turn out when `CCC(=O)Nc1c(C#N)c2nc3ccccc3nc2n1-c1ccc(C)cc1` was run?
Its Potency is “inactive”.

How did the Potency turn out when `CSc1nc(N2CCN(c3ccccc3Cl)CC2)c2ccccc2n1` was run?
Its Potency is “inactive”.

For `CC/N=C1/S/C(=C/c2ccc(-c3ccc(F)cc3)o2)C(=O)N1CC`, which Potency is on record?
Its Potency is “inactive”.

For `CCN1CCc2c(sc(NC(=O)Nc3ccc(Cl)c(Cl)c3)c2C(N)=O)C1`, which Potency is on record?
Its Potency is “inactive”.

`Cc1cc(S(=O)(=O)NC2CC(C)(C)NC(C)(C)C2)c(Cl)cc1Cl` was tested. Which Potency did it give?
The Potency was “inactive”.

With `COc1ccc(N2CCN(CCN3C(=O)c4ccccc4C3=O)CC2)cc1` as the molecule, how does the Potency read?
Its Potency is “inactive”.

For `O=C(COc1ccc(Cl)cc1)N(Cc1cccs1)C1CCS(=O)(=O)C1` (centres undefined), which Potency is on record?
The Potency was “inactive”.

Which Potency does the source give for `CC(C)c1cccc(-c2csc(C(O)c3ccc(F)c(F)c3)n2)c1` (centres undefined) here?
Its Potency is 39.8 µM (active).

How did the Potency turn out when `Cc1cc(NC(=O)CNCC(c2ccccc2)N(C)C)c([N+](=O)[O-])cc1C` (centres undefined) was run?
Its Potency is “inactive”.

Which Potency does the source give for `Cc1ccc(C(=O)NNC(=O)COC(=O)COc2ccccc2C#N)cc1` here?
Its Potency is “inactive”.

`Cc1ccc(S(=O)(=O)N[C@H](C(=O)Oc2ccc3c(C(F)(F)F)cc(=O)oc3c2)c2ccccc2)cc1` was tested. Which Potency did it give?
Its Potency is “inactive”.

For `CC(=O)c1ccc(NC(=O)COC(=O)Cc2ccsc2)cc1`, which Potency is on record?
Its Potency is “inactive”.

With `O=C(OC1CCOC1=O)c1cc(-c2cccs2)nc2ccccc12` (centres undefined) as the molecule, how does the Potency read?
Its Potency is “inactive”.

For `Cc1ccc2sc(N(CCCN(C)C)C(=O)c3ccc(Br)s3)nc2c1C`, which Potency is on record?
The Potency was 35.5 µM (active).

With `CCOC(=O)C1(Cc2cccc(F)c2)CCN(Cc2cn(CC)nc2C)CC1` as the molecule, how does the Potency read?
Its Potency is “inactive”.

`Cc1ccc(NC(=O)CSc2cccc3cccnc23)c(C)c1` was tested. Which Potency did it give?
Its Potency is 39.8 µM (active).

How did the Potency turn out when `O=C(COC(=O)c1ccc(Cl)nc1)Nc1ncc(Cl)cc1Cl` was run?
The Potency was “inactive”.
